Results taken from PubChem BioAssay.
Active and inactive are the calls of the source. Unless noted, how the calls were made is not given here.

What was measured:
[1] = anti-His antibody binders, primary screen, artefact control for SMM control protein annotation, biochemical, small-molecule microarray, 635 nm fluorescence (AID 1128); settings: anti-His Alexa647 antibody binding, higher = more signal;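 further: score merges feature fluorescence with signal-to-noise for each printed compound spot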
[2] = test system: Human papillomavirus type 1a E7 protein (residues 1-88); experiment: HPV1a E7 small-molecule binders, primary screen, biochemical, small-molecule microarray, residues 1-88, 635 nm (AID 1129); settings: small-molecule microarray binding, fluorescence 635 nm; higher = more signal
[3] = biological target: Focal adhesion kinase 1 (Homo sapiens) (UniProt Q05397); experiment: small-molecule microarray binders of FAK, primary screen, biochemical, 635/667 nm fluorescence, BSA, DTT (AID 1130); settings: PTK2 binding, 635 nm fluorescence, higher = more signal;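 further: composite of spot emission at 667 nm and signal to noise over triplicate slides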
Chain of Focal adhesion kinase 1 (Homo sapiens) (Q05397 whole entry, looked up): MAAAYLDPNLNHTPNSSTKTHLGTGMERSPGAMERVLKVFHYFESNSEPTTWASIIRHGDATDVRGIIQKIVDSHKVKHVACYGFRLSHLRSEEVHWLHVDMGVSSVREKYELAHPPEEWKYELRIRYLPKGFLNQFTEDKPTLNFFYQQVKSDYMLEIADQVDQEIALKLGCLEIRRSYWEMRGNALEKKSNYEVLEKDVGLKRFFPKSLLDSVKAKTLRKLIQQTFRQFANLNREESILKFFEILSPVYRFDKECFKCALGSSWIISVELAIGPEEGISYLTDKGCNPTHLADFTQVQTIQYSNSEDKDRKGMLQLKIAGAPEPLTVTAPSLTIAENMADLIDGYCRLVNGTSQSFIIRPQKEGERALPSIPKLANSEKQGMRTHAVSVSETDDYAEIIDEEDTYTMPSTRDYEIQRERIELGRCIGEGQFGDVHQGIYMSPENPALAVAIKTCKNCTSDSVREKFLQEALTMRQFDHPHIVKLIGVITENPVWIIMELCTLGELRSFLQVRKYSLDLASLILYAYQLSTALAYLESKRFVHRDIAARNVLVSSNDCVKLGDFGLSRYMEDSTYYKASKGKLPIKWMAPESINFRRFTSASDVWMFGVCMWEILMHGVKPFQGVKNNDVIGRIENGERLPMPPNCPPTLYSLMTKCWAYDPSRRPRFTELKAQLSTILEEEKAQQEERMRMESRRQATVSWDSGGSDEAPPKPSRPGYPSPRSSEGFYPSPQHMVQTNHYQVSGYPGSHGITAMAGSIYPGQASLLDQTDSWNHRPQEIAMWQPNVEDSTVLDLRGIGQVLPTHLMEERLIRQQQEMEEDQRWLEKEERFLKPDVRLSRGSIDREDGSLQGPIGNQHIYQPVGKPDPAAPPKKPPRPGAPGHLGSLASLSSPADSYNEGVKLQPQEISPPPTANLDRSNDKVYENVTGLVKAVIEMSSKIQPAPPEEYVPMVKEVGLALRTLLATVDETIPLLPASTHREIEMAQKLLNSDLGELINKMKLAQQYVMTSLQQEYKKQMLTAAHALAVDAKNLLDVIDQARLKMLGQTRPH

[4] = test system: Fibrinogen (Alexa647-labelled); experiment: fibrinogen binders on compound microarrays, profiling panel, artefact control for SMM control-protein annotation, biochemical, small-molecule microarray, 635/667 nm fluorescence (AID 1131); settings: fibrinogen-A647 binding fluorescence, higher = more signal;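 further: z-score merges 667 nm fluorescence with per-spot signal-to-noise over triplicate slides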
[5] = biological target: Follistatin (Homo sapiens) (UniProt P19883); experiment: follistatin binders on small-molecule microarrays, primary screen, biochemical, small-molecule microarray, 635/667 nm fluorescence (AID 1132); settings: FST binding, 635 nm fluorescence, higher = more signal
Chain of Follistatin (Homo sapiens) (P19883 whole entry, looked up): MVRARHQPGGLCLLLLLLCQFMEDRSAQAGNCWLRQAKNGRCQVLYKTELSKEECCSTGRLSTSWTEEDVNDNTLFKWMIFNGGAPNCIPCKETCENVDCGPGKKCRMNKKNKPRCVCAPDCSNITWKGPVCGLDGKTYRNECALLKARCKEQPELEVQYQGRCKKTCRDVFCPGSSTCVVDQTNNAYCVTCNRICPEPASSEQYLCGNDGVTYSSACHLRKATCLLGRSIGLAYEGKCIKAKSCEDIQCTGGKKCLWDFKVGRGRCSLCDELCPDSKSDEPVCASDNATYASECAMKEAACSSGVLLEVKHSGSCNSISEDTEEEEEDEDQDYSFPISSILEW

[6] = biological target: Fibroblast growth factor 2 (Homo sapiens) (UniProt P09038); experiment: FGF2 binders on small-molecule microarrays, primary screen, biochemical, small-molecule microarray, 635/667 nm fluorescence (AID 1133); settings: small-molecule microarray binding, FGF2, fluorescence 635/667; higher = more signal
Chain of Fibroblast growth factor 2 (Homo sapiens) (P09038 whole entry, looked up): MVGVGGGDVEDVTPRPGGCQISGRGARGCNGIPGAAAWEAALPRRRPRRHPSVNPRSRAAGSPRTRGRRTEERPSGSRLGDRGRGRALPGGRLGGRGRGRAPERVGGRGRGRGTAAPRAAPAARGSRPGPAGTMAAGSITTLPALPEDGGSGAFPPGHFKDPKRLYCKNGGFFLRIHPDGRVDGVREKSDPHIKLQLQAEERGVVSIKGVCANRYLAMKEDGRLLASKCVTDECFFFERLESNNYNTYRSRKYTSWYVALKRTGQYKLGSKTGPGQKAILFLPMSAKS

[7] = mitochondrial membrane potential change in A549 cells, profiling panel, cell-based, JC-1 fluorescence, basal, 24 h, 100 nL (AID 1138); settings: higher = more signal;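 further: A549 lung adenocarcinoma cells under basal conditions with no added stimulus; test concentration not given here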
Lefty1 = Lefty1 binders on small-molecule microarrays, primary screen, biochemical, small-molecule microarray, 635/667 nm fluorescence (AID 1139); settings: small-molecule microarray binding, fluorescence 635/667; higher = more signal
[8] = test system: wheat germ agglutinin (Triticum aestivum), Alexa647-labelled; experiment: wheat germ agglutinin binders on compound microarrays, profiling panel, artefact control for SMM control-protein annotation, biochemical, small-molecule microarray, 635/667 nm fluorescence (AID 1140); settings: WGA-A647 binding, 635 nm fluorescence, higher = more signal;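 further: score merges 667 nm feature emission with signal to noise over triplicate slides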
[9] = biological target: Luciferin 4-monooxygenase (Photinus pyralis) (UniProt P08659); experiment: firefly luciferase enzyme inhibitors, primary screen, biochemical, luminescence, purified enzyme, 2006 set (AID 1141); settings: SteadyGlo luminescence, 30 min, higher = more signal, called active from +8 up or from −8 down;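 further: cell-free assay with purified firefly luciferase at 100 ng per well in PBS; test concentration not given here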
Chain of Luciferin 4-monooxygenase (Photinus pyralis) (P08659 whole entry, looked up): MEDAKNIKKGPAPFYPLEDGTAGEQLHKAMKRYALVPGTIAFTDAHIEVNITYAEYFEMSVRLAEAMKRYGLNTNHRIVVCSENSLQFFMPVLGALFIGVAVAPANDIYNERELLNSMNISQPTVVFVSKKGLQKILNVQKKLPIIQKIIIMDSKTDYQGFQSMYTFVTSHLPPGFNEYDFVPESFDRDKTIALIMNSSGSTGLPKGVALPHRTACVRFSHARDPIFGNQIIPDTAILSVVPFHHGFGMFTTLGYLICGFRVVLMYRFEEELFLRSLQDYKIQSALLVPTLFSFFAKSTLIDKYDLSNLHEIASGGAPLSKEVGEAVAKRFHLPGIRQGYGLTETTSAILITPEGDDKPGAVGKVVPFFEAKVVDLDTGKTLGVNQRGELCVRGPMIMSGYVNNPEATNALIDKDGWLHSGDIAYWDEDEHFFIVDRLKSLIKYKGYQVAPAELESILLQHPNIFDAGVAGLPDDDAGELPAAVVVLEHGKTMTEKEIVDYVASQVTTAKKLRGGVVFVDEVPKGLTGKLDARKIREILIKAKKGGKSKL

[10] = test system: Wnt5a (protein binding on small-molecule microarray); experiment: Wnt5a binders on small-molecule microarray, primary screen, biophysical, 635/667 nm fluorescence (AID 1142); settings: 635 nm fluorescence, higher = more signal;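 further: fluorescence read at 667 nm with signal to noise per printed feature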
[11] = cell viability in Huh7 cells, primary screen, cytotoxicity control for HCV replication inhibitor project, CellTiter-Glo luminescence, basal, 48 h (AID 1143); settings: Huh7 HCV replicon, higher = more signal, called active from +8 up or from −8 down;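 further: Huh7 hepatoma cells carrying a hepatitis C replication reporter with no stimulus; test concentration not given here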
[12] = P. aeruginosa biofilm formation inhibitors, primary screen, PAO1 strain, BacTiter-Glo luminescence, LB-PBS (AID 1144); settings: 12 h, higher = more signal
[13] = CREB reporter modulators without forskolin, primary screen, cell-based, PC12, CRE-LacZ reporter, unstimulated (AID 1145); settings: no forskolin, luminescence, 4.5 h, higher = more signal, called active from +8 up or from −8 down
[14] = CREB reporter modulators under forskolin, primary screen, cell-based, PC12, CRE-LacZ reporter, forskolin-stimulated (AID 1146); settings: luminescence, 4.5 h, higher = more signal, called active from +8 up or from −8 down;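 further: PC12 cells with 6xCRE LacZ reporter stimulated by forskolin 10 µM; beta-galactosidase reporter signal reflecting CREB driven transcription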
[15] = biological target: Streptavidin (Streptomyces avidinii) (UniProt P22629); experiment: streptavidin binders on small-molecule microarray, primary screen, artefact control for SMM compound annotation, biophysical, 635/667 nm fluorescence (AID 1147); settings: streptavidin binding, higher = more signal;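 further: signal reflects streptavidin binding to arrayed compounds as a control protein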
Chain of Streptavidin (Streptomyces avidinii) (P22629 whole entry, looked up): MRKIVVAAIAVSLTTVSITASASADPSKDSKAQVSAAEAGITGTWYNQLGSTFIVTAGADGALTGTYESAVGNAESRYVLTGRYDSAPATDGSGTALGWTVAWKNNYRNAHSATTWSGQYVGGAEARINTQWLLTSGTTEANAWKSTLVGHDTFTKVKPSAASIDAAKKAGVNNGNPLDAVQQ

[16] = small-molecule binders of probe aInhba, primary screen, biochemical, small-molecule microarray, 635/667 nm fluorescence (AID 1148); settings: higher = more signal;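 further: score merges 667nm spot fluorescence with signal-to-noise for antibody binding to printed compounds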
Torsin-1A (Homo sapiens) [17] = biological target: Torsin-1A (Homo sapiens) (UniProt O14656); experiment: torsin A binders from cell lysate, primary screen, small-molecule microarray, wild-type, 635/667 nm (AID 1149); settings: COS7 hTOR1A-WT lysate, 635 nm fluorescence, higher = more signal
Chain of Torsin-1A (Homo sapiens) (O14656 whole entry, looked up): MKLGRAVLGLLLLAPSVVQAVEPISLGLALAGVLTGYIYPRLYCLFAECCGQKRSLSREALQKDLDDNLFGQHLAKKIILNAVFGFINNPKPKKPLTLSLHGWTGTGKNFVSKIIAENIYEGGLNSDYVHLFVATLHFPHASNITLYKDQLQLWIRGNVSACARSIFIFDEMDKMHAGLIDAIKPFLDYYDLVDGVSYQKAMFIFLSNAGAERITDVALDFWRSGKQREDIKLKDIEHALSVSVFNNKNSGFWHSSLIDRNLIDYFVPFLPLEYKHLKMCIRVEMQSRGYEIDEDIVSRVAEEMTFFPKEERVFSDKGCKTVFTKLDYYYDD

Torsin-1A (Homo sapiens) [18] = biological target: Torsin-1A (Homo sapiens) (UniProt O14656); experiment: small-molecule binders of mutant TOR1A in lysate, primary screen, cell lysate, small-molecule microarray, COS7 lysate, 635/667 nm fluorescence (AID 1150); settings: COS7 hTOR1A mutant lysate, 635 nm fluorescence, higher = more signal;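 further: score pools 667 nm emission and signal to noise measuring lysate protein binding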
[19] = test system: Sonic hedgehog protein (Shh); experiment: small-molecule binders of Shh protein, primary screen, biochemical, small-molecule microarray, 635/667 nm fluorescence (AID 1151); settings: small-molecule microarray binding, 635 nm fluorescence; higher = more signal;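 further: Shh protein binding to compounds spotted on small-molecule microarray slides; score combines spot fluorescence intensity with signal-to-noise across triplicate slides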

| SMILES | composite z-score [1] | composite z-score [2] | composite z-score [3] | composite z-score [4] | composite z-score [5] | composite z-score [6] | z-score [7] | composite z-score (Lefty1) | composite z-score [8] | z-score [9] | composite z-score [10] | z-score [11] | z-score [12] | z-score [13] | z-score [14] | composite z-score [15] | composite z-score [16] | composite z-score (Torsin-1A (Homo sapiens) [17]) | composite z-score (Torsin-1A (Homo sapiens) [18]) | composite z-score [19] |
| --- | --- | --- | --- | --- | --- | --- | --- | --- | --- | --- | --- | --- | --- | --- | --- | --- | --- | --- | --- | --- |
| COC(=O)[C@@]1(Cc2ccccc2CN=[N+]=[N-])N=C(c2ccc(OCCCO)cc2)O[C@H]1c1ccccc1 | 2.5 | 0.942 | 0.32 | 0.191 | 1.21 | 0.255 | -0.734 | 0.143 | 0.255 | -2.03 (inactive) | 0.337 | -4.77 (inactive) | -1.09 (inactive) | 2.38 (inactive) | -0.923 (inactive) | -0.533 | 0.412 | 0.0213 | 0.925 | 0.381 |
| COCC1C2CC[C@H]3C(OCc4ccc(OC)cc4)OC[C@]4(C)[C@H]3C2=C(CN4C(=O)OC(C)(C)C)[C@H](C)C1COC (stereo not given in full) | 0.565 | 1.2 | 2.09 | 1.02 | 0.916 | 0.0753 | 2.48 | 0.757 | 0.819 | -0.503 (inactive) | 0.261 | -2.88 (inactive) | 0.413 (inactive) | -0.185 (inactive) | -0.0287 (inactive) | 2.08 | -0.321 | 0.187 | 0.255 | 0.298 |
| COCCOC(=O)N1C(=O)[C@@]2(c3cc(C#CCCO)ccc31)[C@H](C(N)=O)[C@H]1C(=O)O[C@H](c3ccccc3)[C@H](c3ccccc3)N1[C@@H]2c1ccc(OCCO)cc1 | 0.911 | 1.19 | 0.663 | 0.877 | 1.09 | 0.805 | -1.03 | 0.794 | 0.583 | -1.17 (inactive) | 0.622 | -0.869 (inactive) | -0.402 (inactive) | -0.141 (inactive) | -0.087 (inactive) | 0.438 | 0.0391 | 1.47 | 0.684 | 1.36 |
| C=C(CCCC)C(=O)CC[C@H](OC(C)=O)c1ccc(OCCO)cc1 | 1.45 | -0.957 | 0.0145 | 0.431 | -0.243 | -0.271 | 0.208 | 0.108 | 0.359 | -0.66 (inactive) | -0.624 | -7.16 (inactive) | -1.17 (inactive) | 5.09 (inactive) | -0.361 (inactive) | 0.519 | -0.308 | -0.822 | -0.514 | -0.0938 |
| COCCOC(=O)N1C(=O)[C@@]2(c3cc(C#CCC(C(=O)OC)C(=O)OC)ccc31)[C@H](c1ccc(O)cc1)N1[C@H](c3ccccc3)[C@H](c3ccccc3)OC(=O)[C@H]1[C@@H]2C(=O)NC[C@H](O)c1ccccc1 | 0.135 | 1.19 | 0.933 | 0.8 | 1.11 | -0.011 | -0.236 | 0.222 | 1.03 | 1.04 (inactive) | 0.295 | -2.04 (inactive) | -0.0824 (inactive) | -0.231 (inactive) | -0.196 (inactive) | 1.7 | -0.0774 | 0.941 | 0.468 | 0.49 |
| CCCNC(=O)[C@@]1(C)c2ccccc2C(=O)N(Cc2ccccc2)[C@H]1c1ccc(CO)cc1 | 1.8 | 0.0323 | 1.28 | -0.872 | -0.571 | -0.258 | 1.03 | -0.975 | -0.231 | -1.18 (inactive) | -0.15 | -0.535 (inactive) | 0.62 (inactive) | 0.0924 (inactive) | -0.163 (inactive) | -1 | 0.101 | -0.102 | -1.96 | -0.203 |
| CS(=O)(=O)CCOC(=O)C1=CC(CCCO)=CC(C2CC2)N(Cc2cccc(OC(F)(F)F)c2)C=C1C(=O)OCCS(C)(=O)=O (stereo not given) | 1.96 | 0.852 | 0.386 | 0.701 | -0.0478 | -0.256 | 1.62 | 0.126 | 0.927 | -1.6 (inactive) | 0.0607 | -1.21 (inactive) | 0.154 (inactive) | 4.86 (inactive) | 0.0235 (inactive) | -0.358 | 0.0082 | 1.29 | 2.13 | 0.186 |
| CN(C)CCCNC(=O)[C@@H]1c2ccccc2C(=O)N(C2CCCCC2)[C@H]1c1ccc(CO)cc1 | 2.58 | 1.24 | -0.0457 | 0.508 | 1.35 | 1.3 | 0.494 | 1.04 | 0.277 | 0.876 (inactive) | 0.76 | -0.395 (inactive) | -0.312 (inactive) | 1.24 (inactive) | -0.291 (inactive) | 0.139 | 0.271 | 0.567 | 1.03 | 1.81 |
| CCOC(=O)C[C@H]1[C@H](OC(=O)c2ccc(-c3ccccc3)cc2)[C@@H](NC(=O)Cc2ccc(OC)cc2)c2cc(OCCCO)ccc2N1C(=O)Cc1ccc(OC)cc1 | -0.871 | -0.0151 | 0.0348 | 0.15 | 0.0322 | -0.0269 | 1.94 | -0.289 | 0.175 | -0.754 (inactive) | -0.0129 | 0.247 (inactive) | 0.00724 (inactive) | 0.773 (inactive) | -0.834 (inactive) | -0.0417 | -0.128 | -0.305 | 0.0922 | -0.259 |
| CC(C)C(=C=CC[C@@H](O)c1cccc(OCCO)c1)C[C@@H](O)c1ccccn1 | 1.39 | -0.0234 | 0.0046 | -1.15 | 0.484 | -0.0241 | 0.386 | 0.402 | 0.782 | 0.179 (inactive) | 0.189 | -0.846 (inactive) | -0.382 (inactive) | 1.13 (inactive) | -0.039 (inactive) | -0.637 | -0.13 | -0.84 | 0.405 | 0.935 |
